Rows were chosen to be rich in hits. Some 3.5% of all compounds tested hit in one or more screens of this group.
GPR151 ag: activates the human receptor GPR151; PathHunter beta-arrestin GPR151 cells, luminescence; activation, % at 11.2 µM; 650,000 tested, 1% active; in the data active = activation above about 4.9%;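 also: 0% = median of compound wells and 100% = cells with positive control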
FBW7 act: human FBW7 E3 ligase activation, primary screen | Q969H0 | AlphaScreen FBW7–phospho-cyclin E peptide binding, activator screen | normalized activity (activation), % at 26.1 µM | 650,000 tested, 0.13% active | AID 1259310; in the data active = normalized activity above about 1.9%;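 also: purified mutant Fbw7 with reduced substrate affinity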
Target sequence (Q969H0 whole entry, looked up): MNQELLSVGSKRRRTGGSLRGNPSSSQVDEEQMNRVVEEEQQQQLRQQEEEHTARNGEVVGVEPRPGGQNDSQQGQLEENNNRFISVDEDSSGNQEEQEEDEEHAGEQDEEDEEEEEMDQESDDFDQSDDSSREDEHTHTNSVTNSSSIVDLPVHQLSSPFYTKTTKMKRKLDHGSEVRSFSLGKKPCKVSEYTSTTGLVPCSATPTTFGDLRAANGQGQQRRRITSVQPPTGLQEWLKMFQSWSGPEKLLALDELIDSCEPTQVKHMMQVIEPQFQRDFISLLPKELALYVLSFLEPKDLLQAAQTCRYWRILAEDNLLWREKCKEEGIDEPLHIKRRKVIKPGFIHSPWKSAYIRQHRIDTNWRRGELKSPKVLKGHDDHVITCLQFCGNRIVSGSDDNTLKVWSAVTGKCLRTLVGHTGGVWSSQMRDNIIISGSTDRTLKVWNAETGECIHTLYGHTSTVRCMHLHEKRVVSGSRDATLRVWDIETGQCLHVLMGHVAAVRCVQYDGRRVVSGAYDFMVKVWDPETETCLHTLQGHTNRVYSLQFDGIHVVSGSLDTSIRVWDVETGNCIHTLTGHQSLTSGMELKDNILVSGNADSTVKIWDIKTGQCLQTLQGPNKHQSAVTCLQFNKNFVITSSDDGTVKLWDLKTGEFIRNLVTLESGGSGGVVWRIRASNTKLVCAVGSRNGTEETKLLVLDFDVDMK
MITF inh: blocks human microphthalmia-associated transcription factor. O75030. AlphaScreen MITF homodimerization, bead proximity signal. inhibition, % at 2.6 µM. 650,000 tested, 0.91% active; in the data active = inhibition above about 50%;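 also: 0% = vehicle wells with protein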
TEAD-YAP inh: TEAD-YAP interaction inhibition; inhibition, % at 9.12 µM; 640,000 tested, 1.4% active; HEK-TIYL cells, TEAD-Gal4/YAP UAS-luciferase luminescence; in the data active = inhibition above about 32%;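 also: 0% = median of test compound wells and 100% = reference inhibitor wells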
The depositor's hits bear a star; . = not tested or not shown; ! = not active in a repeat.

SMILES	GPR151 ag	FBW7 act	MITF inh	TEAD-YAP inh
COc1ccc(C2Nc3ccccc3C(=O)N2c2ccc3ccccc3c2)cc1 (stereo not given)	-5.6	-0.3	-5.0	64.4*
COc1ccc(CNC(=O)Cc2nn(C)c(=O)c3ccccc23)cc1	0.4	0.1	6.7	37.7*
CCn1c2ccccc2c2cc(CN3CCN(Cc4cc(OC)ccc4O)CC3)ccc21	-1.0	-0.3	62.5*	-17.6
O=C(c1cccs1)N1CCCC(c2nc(-c3ccncc3)ncc2-c2ccccc2)C1 (stereo not given)	1.0	-0.1	-6.1	51.3*
COc1ccccc1-n1cc(CN2CCN3C(=O)[C@H](CO)NC(=O)[C@H]3C2)cn1	0.0	0.1	16.0	7.2
Cc1cc(C)nc(SC/C(N)=N\O)n1	-0.8	-0.1	-1.0	-0.5
CCCN(CCC)C(=O)CSc1nc2ccccc2c(=O)n1CC1CCCO1 (stereo not given)	-1.1	-0.1	-0.8	-4.5
O=C(Nc1cccc(O)c1)c1cc(-c2ccc(Cl)cc2)on1	-3.1	0.0	-9.1	80.6*
Cc1ccc(NC(=O)CCN2CCC(C)CC2)cc1	-0.6	2.3*	12.0	9.9
CCOc1ccccc1C1CC(=O)NC(SCC)=C1C#N (stereo not given)	-0.2	0.1	12.4	6.9
O=C1NC(c2cccc(Br)c2)Nc2ccccc21 (stereo not given)	1.4	0.2	-10.4	49.1*
N=C1/C(=C\c2ccc(SCc3ccco3)o2)C(=O)N=C2SC(N3CCCC3)=NN12	-0.6	0.0	17.7	1.4
O=C(CSCC(=O)Nc1cccc(C(F)(F)F)c1)Nc1cccc(C(F)(F)F)c1	1.0	-0.2	-1.6	3.6
CC(C)NC(=O)CNCc1ccc2c(c1)OCO2	1.3	0.0	34.0	-3.8
Cc1ccc(S(=O)(=O)Nc2nc3ccccc3nc2Nc2cccc(N(C)C)c2)cc1	-0.1	-0.1	12.1	35.3*
COc1ccc(C(=O)Nn2c(SCC(=O)Nc3ccc(C)cc3)nc3ccccc3c2=O)cc1	-1.4	-0.1	-5.2	87.7*
O=C(c1ccc(S(=O)(=O)c2ccc(Br)cc2)c([N+](=O)[O-])c1)N1CCCCC1	-1.3	0.3	8.9	36.8*
N#Cc1ccc(NC(=O)COC(=O)c2ccccn2)cc1	0.9	-1.0	9.1	4.2
O=[N+]([O-])c1ccc(Cc2nnc(-c3ccc(Cl)cc3Cl)o2)cc1	-0.2	0.4	11.2	51.7*
NS(=O)(=O)c1ccc(NC(=S)NC(=O)c2ccc(F)c(F)c2)cc1	1.1	-0.1	3.0	4.6
CCC(Sc1nc2ccccc2c2nc(C)nn12)C(=O)Nc1ccc(OC)cc1 (stereo not given)	0.0	-0.1	3.4	4.8
O=C(/C=C/c1cccs1)Nc1ccc(Cl)c2ncsc12	1.1	0.1	-9.8	87.0*
Cc1ccc(/C=C/c2ccc(N(C)C)cc2)[n+](C)c1	0.7	-0.5	8.9	70.0*
CCOC(=O)c1nn(-c2ccc3c(c2)OCCO3)cc1O	-3.9	-0.1	-8.9	43.2*
OCCCNc1ccc2ncc(-c3ccccc3)n2n1	0.2	-0.2	9.3	43.2*
SMILES	GPR151 ag	FBW7 act	MITF inh	TEAD-YAP inh
CC(=O)c1ccc(NC(=O)COC(=O)c2cc([N+](=O)[O-])ccc2Cl)cc1	1.3	0.4	16.6	10.1
O=S(=O)(NCCOc1cc(N2CCCC2)ncn1)c1cccnc1	-1.3	0.1	-1.0	1.4
CCOC(=O)c1ccc(OC(=O)c2sc3ncn(C)c(=O)c3c2C)cc1	-0.9	0.7	0.0	2.8
CCc1ccccc1NC(=O)CNS(=O)(=O)c1ccc(Br)cc1	1.0	0.2	12.9	6.8
CCCCC(=O)OCCN1C(=O)c2cccc3c(N4CCOCC4)ccc(c23)C1=O	1.1	3.4*	-31.2	-23.2
Cc1oc(-c2ccccc2Cl)nc1CSCC(=O)N1CCCC1	0.0	-0.1	8.5	58.2*
CCC(CO)Nc1ccc2ncc(-c3ccccc3F)n2n1 (stereo not given)	-1.2	0.6	2.4	41.5*
O=C(/C=C/c1ccc(O)c(O)c1)OC(Cc1ccc(O)c(O)c1)C(=O)O (stereo not given)	0.8	-0.3	88.5*	1.9
CCN(CC)CCCNc1nc2cc(OC)c(OC)cc2c2nc(-c3ccccc3)nn12	0.5	-0.2	17.1	32.5*
Cc1cc(C)cc(OCC(=O)NNC(=O)c2c(C)cc(C)cc2C)c1	0.0	0.1	0.9	17.4
COc1ccc(CCNc2cc(-c3c(C)nn(C)c3C)nc(N)n2)cc1	0.7	-0.1	-4.5	49.7*
CC(C)(C)c1ccccc1OCC(=O)Nc1nccs1	-1.0	0.0	-13.3	4.8
O=c1c(-c2ccc(O)cc2)coc2cc(O)ccc12	-1.8	0.3	18.9	73.2*!
CCOC(=O)Nc1ccc(Cc2ccc(NC(=O)OCC)cc2)cc1	1.3	-0.1	-4.0	33.2*
O=C(NC(=S)Nc1nc2ccc(Cl)cc2s1)c1ccco1	4.4	0.0	13.0	-10.9
COc1ccccc1NC(=O)NCCCNc1nc2cc3c(cc2cc1C#N)OCO3	-0.1	0.2	-6.0	64.9*
O=C1CCCN1CCCNc1nc(Nc2ccc(N3CCOCC3)cc2)c2ncn(-c3ccsc3)c2n1	0.0	-0.1	18.7	47.1*
CN(C)CCCN(C(=O)/C=C\c1ccc([N+](=O)[O-])cc1)c1nc2c(F)cccc2s1	-0.6	-0.1	-20.3	76.3*
CN(Cc1ccccc1)C(=O)CN(C)S(=O)(=O)c1ccc2c(c1)n(C)c(=O)c(=O)n2C	-0.5	0.1	4.3	-5.0
CC(C)(C)c1csc(NC(=O)c2cc([N+](=O)[O-])cc([N+](=O)[O-])c2)n1	-1.1	-0.1	-11.1	7.5
O=C(COc1ccc(N2C(=O)C3C4C=CC(C5CC45)C3C2=O)cc1)c1ccc(Cl)cc1 (stereo not given)	-1.5	0.1	9.1	-5.2
Cc1ccc(Cl)cc1NC(=O)COc1ccccc1Br	-0.7	-0.2	-6.5	-35.7
CCOc1ccc(Br)cc1C(=O)N/N=C/c1ccc(C)o1	-0.1	0.0	-7.6	36.2*
Oc1c(CN2CCN(c3cccc(C(F)(F)F)c3)CC2)cc(Cl)c2cccnc12	0.5	-0.9	6.9	16.1
Cc1ccc(C2=N/C(=C\c3ccc(OCc4ccccc4)cc3)C(=O)O2)cc1[N+](=O)[O-]	-0.7	-0.2	3.7	4.0
SMILES	GPR151 ag	FBW7 act	MITF inh	TEAD-YAP inh
OC1CCN(c2ccnc3c(-c4ccc(F)c(Cl)c4)cnn23)CC1	-1.5	-0.2	-21.6	-56.4
COc1cc(/C=N/O)ccc1OCc1ccc(C(=O)O)cc1	-9.1	0.0	20.1	93.8*
CCN(CC)c1ccc(/C=N\NC(=O)c2ccc(O)cc2)c(O)c1	0.1	-0.1	16.0	-6.5
Cc1ccc(N2CCN(C(=O)CC(C)(C)CC3=NS(=O)(=O)c4ccccc4N3)CC2)c(C)c1	-0.3	0.0	6.6	47.1*
CCOc1ccc(Br)cc1C(=O)N/N=C/c1cccs1	-1.5	0.2	21.7	54.9*
Cc1cc(Nc2cc(Nc3ccccc3C(N)=O)ccn2)ccc1N1CCOCC1	2.5	0.5	17.0	34.3*

Compound activity deposited in PubChem BioAssay by The Scripps Research Institute Molecular Screening Center.
